Source: PubChem (National Center for Advancing Translational Sciences (NCATS))
TRHR PAM – qHTS for Small Molecule Agonists and Allosteric Enhancers of Human TRH Receptor: Primary Screen for Enhancers; Thyrotropin-releasing hormone receptor (Homo sapiens), P34981; AID 493056, 2011; 0.66% of 360,000 active; TRHR cells, fluo-8 calcium fluorescence, EC20 TRH enhancement; enhancement, % at 2 µM; in the data active = enhancement above about 30%
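TRHR-expressing cells loaded with fluo-8 calcium dye were read kinetically (ex 480/em 530) during compound addition, then stimulated with an EC20 of TRH (10 nM final). Enhancement of the Gq-mediated intracellular calcium response was scored.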
USP1-UAF1 inh – Inhibitors of USP1/UAF1: Primary Screen | 0.23% of 390,000 active | recombinant USP1/UAF1, Ub-Rhodamine cleavage fluorescence | Potency, µM (doses to about 57.1 µM), actives largely listed as inhibitors | AID 743255, 2014; active = well fitted inhibition curve with a large enough effect; inconclusive = small, poorly fitted or top-dose-only effect; inactive = no such curve, though single readings can be large or run the other way; note: nearly all actives have a fitted effect of over 60% in size
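1 nM enzyme complex + cpd, 15 min RT; start with Ub-Rho 150nM final; kinetic fluorescence ex 480/em 540, 6 reads q60 s. Buffer 50mM HEPES pH 7.8, 0.5mM EDTA, 0.1 mg/ml BSA, 1mM TCEP, 0.01% Tween-20.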
D1 potentiator – Potentiators of Human D1 Dopamine Receptor: qHTS; 0.036% of 360,000 active; potentiation, % at 10 µM; HEK293 TREx D1 cells, calcium flux, dopamine EC20 potentiation; D(1A) dopamine receptor (Homo sapiens), P21728; in the data active = potentiation above about 30%
Target sequence (P21728 whole entry, looked up): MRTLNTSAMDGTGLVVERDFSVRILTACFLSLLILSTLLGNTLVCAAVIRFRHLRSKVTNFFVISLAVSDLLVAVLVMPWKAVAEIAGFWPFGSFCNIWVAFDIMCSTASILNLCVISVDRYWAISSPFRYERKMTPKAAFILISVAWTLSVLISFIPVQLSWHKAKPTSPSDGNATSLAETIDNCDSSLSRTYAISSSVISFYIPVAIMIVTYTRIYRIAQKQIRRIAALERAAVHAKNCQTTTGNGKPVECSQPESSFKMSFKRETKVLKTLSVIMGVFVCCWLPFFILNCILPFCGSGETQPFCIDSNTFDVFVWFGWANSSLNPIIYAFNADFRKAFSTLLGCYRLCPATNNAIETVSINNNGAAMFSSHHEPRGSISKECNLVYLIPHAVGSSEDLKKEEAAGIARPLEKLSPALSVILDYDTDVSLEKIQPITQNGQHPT
TRHR ag – qHTS for Small Molecule Agonists and Allosteric Enhancers of Human TRH Receptor: Primary Screen for Agonists | Thyrotropin-releasing hormone receptor (Homo sapiens), P34981 | TRHR cells, calcium flux fluo-8, FDSS agonist mode | activation, % at 2 µM | 0.18% of 360,000 active | AID 493084, 2011
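Agonist-mode FDSS calcium read (Ex 480/Em 530, 1 s cycles) in 1536-well TRHR cells with fluo-8 dye, after 10-cycle baseline and 23 nL compound addition; TRH at EC20 (10 nM final) added afterwards for the enhancer phase.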
D1 antag – Antagonist of Human D 1 Dopamine Receptor: qHTS; 3.2% of 360,000 active; AID 504652, 2011; activity change, negative = inhibition, % at 10 µM; HEK293 TREx D1 cells, calcium flux, dopamine EC80; stronger effect = lower value; in the data active = activity change below about -30%
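Compound effects on dopamine-evoked calcium signalling were measured in tetracycline-induced HEK293 Trex D1 cells. Dopamine at EC80 followed a 180 s compound pre-read, and fluorescence was tracked kinetically for 180 s more.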
D1 agonist – Allosteric Agonists of the Human D1 Dopamine Receptor: qHTS; HEK293 T-REx D1 cells, calcium flux, agonist mode; activation, % at 2 µM; 1% of 360,000 active
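Inducible HEK293 T-REx D1 cells, force-coupled to calcium signalling, were plated at 4000 cells/well with tetracycline and held overnight at 30 C. After no-wash calcium dye loading, compound-evoked calcium rise over 180 s flagged agonists.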
A number is an active result; n = inactive; u = inconclusive; x = not tested or not shown. The list is not random: actives were taken first. Their share in the collection is about 4.4%. Cut-off read from the data, not from the text of the source, unless noted: active = activation above about 30%; inactive = the rest.

SMILES | TRHR PAM | USP1-UAF1 inh | D1 potentiator | TRHR ag | D1 antag | D1 agonist
CCc1ccc(NC(=O)Nc2cccc(OC)c2)cc1 | n | n | n | n | -31 | n
Cc1ccc(NC(=O)C2CCN(S(=O)(=O)c3c(C)noc3C)CC2)c(C)c1 | n | u | n | n | n | n
CCOCCc1nn2c(=O)cc(COC(=O)c3cccs3)nc2s1 | n | n | n | n | n | n
O=C(NCCCN1CCN(CCCNC(=O)c2cccc([N+](=O)[O-])c2)CC1)c1cccc([N+](=O)[O-])c1 | n | n | n | n | n | n
CCO[C@@H]1OC(C(N)=O)=C[C@H](c2ccc3c(c2)OCO3)[C@H]1CCCO | n | n | n | n | -33.9 | n
CCOC(=O)NC(c1cccc(Cl)c1)C1CCCCCC1=O (configuration not stated) | n | n | n | n | n | n
COc1ccc2oc(C(=O)OCC(=O)NC3(C#N)CCCC3)c(C)c2c1 | n | n | n | n | -49 | n
Cc1cc(C)n(-c2ccc(C(=O)Nc3cccnc3Cl)cc2)n1 | n | n | n | n | -41 | n
COC(=O)C(C)Oc1ccc(Cc2ncc(C(F)(F)F)cc2Cl)cc1 (configuration not stated) | n | n | n | n | -36.8 | n
Brc1ccc(CN2CCN(Cc3c[nH]c4ccccc34)CC2)cc1 | n | n | n | n | n | n
O=C(CCCC(=O)OCC(=O)c1cccs1)Nc1ccc(Oc2ccccc2)cc1 | n | n | n | n | -42 | n
Cc1ccc(C)c(N2CCN(C(=O)c3cnn(C(C)(C)C)c3C3CCN(C(=O)OC(C)(C)C)CC3)CC2)c1 | n | u | n | n | n | n
COC(=O)c1c(-c2cccs2)csc1NC(=O)COc1c(C)ccc(C)c1C | n | n | n | n | n | n
CCOc1cc(C(=O)N2CCc3c([nH]c4ccccc34)C2c2ccccc2)cc(OCC)c1OCC (configuration not stated) | n | n | n | n | n | n
CCOc1ccc(-n2ccnc2SCC(=O)Nc2cc(C)ccc2C)cc1 | n | n | n | n | -46 | n
COc1cccc(/C=C2/NC(=O)N(CC(=O)Nc3ccc(C)cc3)C2=O)c1OCc1cccc(C(=O)O)c1 | n | 25µM | x | n | n | n
O=C(COC(=O)C1CC1)Nc1ccc(Oc2ccccc2)cc1 | n | n | n | n | -35 | n
COc1ccc(OC)c(C2CC(=O)Oc3c2c(=O)n(C)c2ccccc32)c1 (configuration not stated) | n | n | n | n | n | n
Cc1ccccc1C(=O)Nc1nnc(SCc2cc(=O)c3c(C)ccc(C)c3[nH]2)s1 | n | n | n | n | n | n
COc1ccccc1CNS(=O)(=O)c1cc(-c2cc(C)no2)ccc1C(C)C | n | n | n | n | -38 | n
COCCCNC(=O)CCc1c(C)nc2c(-c3ccc(F)cc3)c(C)nn2c1C | n | n | n | n | -34 | n
COc1ccc(F)cc1CN1CCN(CC(=O)Nc2ccccc2C(=O)NC2CC2)CC1 | n | n | n | n | -37 | n
CCOc1ccc(NC(=O)NC(=O)N(C(C)C)S(C)(=O)=O)cc1 | n | n | n | n | -34.6 | n
CCOC(=O)c1c(C)n(CCNC(C)=O)c2ccc(OC)cc12 | n | n | n | n | n | n
COc1ccc(NC(=O)Cn2c(NCC(C)O)nc3ccccc32)cc1Cl (configuration not stated) | n | n | n | n | -70 | n
SMILES | TRHR PAM | USP1-UAF1 inh | D1 potentiator | TRHR ag | D1 antag | D1 agonist
CCOc1ccccc1NC(=O)CN1CCC(NC(=O)c2ccccc2C)CC1 | n | n | n | n | n | n
CC(C)c1ccc(Nc2c([N+](=O)[O-])c(=O)n(C)c3ccccc23)cc1 | n | n | n | n | -50 | n
Cc1cccc(C)c1NC(=O)CCCN1C(=O)CCn2nc(-c3cn(C)c4ccccc34)cc21 | n | n | n | n | n | n
COc1ccc(C2=NCCn3nc4ccccc4c32)cc1 | n | n | n | n | -45 | n
O=C(CCC1N=C2c3ccccc3N=C(SCc3cccc(F)c3)N2C1=O)NCc1ccc(F)cc1 (configuration not stated) | n | n | n | n | n | n
CNC(=O)c1cnc2sc(N3CCCCCC3)nn2c1=O | n | n | n | n | n | n
Cc1ccc(S(=O)(=O)N2CCC(C(=O)NCCc3ccccn3)CC2)cc1 | n | n | n | n | -58 | n
O=C1S/C(=C/c2ccccc2)C(=O)N1CC(O)Cn1c2ccccc2c2ccccc21 (configuration not stated) | n | n | n | n | n | n
CCn1c2ccccc2c2cc(NC(=O)c3cc(C)on3)ccc21 | n | n | n | n | -45 | n
Cc1ccccc1OCC(=O)Nc1cccc(C(=O)OCc2cc(=O)n3c(C)csc3n2)c1 | n | n | n | n | n | n
O=C(c1ccc(CS(=O)(=O)c2ccc(Br)cc2)o1)N1CCCC1 | n | u | x | n | n | n
CC(NC(=O)c1noc2c1CCCCC2)c1ccccc1 (configuration not stated) | 30 | n | n | n | n | n
Cc1cc(NC(=O)c2ccc(-c3ccc(Br)cc3)o2)cc(-c2nc3ncccc3o2)c1O | n | n | n | n | n | n
CC(C)(C)NC(=O)CCn1nc(-c2ccc(Cl)cc2)c2ccccc2c1=O | n | n | n | n | n | n
Cc1csc(NC(=O)c2ccc(OCC3CCCO3)cc2)n1 (configuration not stated) | n | n | n | n | -59 | n
CCOC(=O)c1sc2ncn(CC(=O)Nc3ccc(F)cc3F)c(=O)c2c1C | n | n | n | n | n | n
CC(=O)c1cccc(NC(=O)c2noc3c2CSc2ccccc2-3)c1 | n | n | n | n | n | n
Cn1nc(C(=O)Nc2cccc(C(F)(F)F)c2)c2ccccc2c1=O | n | n | n | n | n | n
O=C(O)/C=C1\NC(=O)c2ccccc21 | n | n | n | n | n | n
COc1ccc(/C=N/NC(=O)CNc2n[nH]c(=O)[nH]c2=O)cc1OC | 34 | n | n | n | n | n
CCOc1ccc(C(=O)Nc2ccc(-c3nc4ccccc4s3)c(C)c2)cc1OCC | n | n | n | n | n | n
COc1ccc(C2/C=C\CN(C(=O)C3CCCC3)[C@H](Cc3ccccc3)C(=O)N2Cc2ccc(F)cc2)cc1 (some centres not stated) | n | n | n | n | -37 | n
Cc1nc2[nH]onc2c2nccc(=O)c12 | n | n | n | n | -39 | n
O=C1Cc2ccccc2C(=O)N1Cc1ccccc1 | n | 3.2µM | n | n | n | n
COc1ccc(CNC(=O)COC(=O)/C=C/c2ccc(Cl)cc2)cc1 | n | n | n | n | n | n
